Unmarked numbers belong to inactive results.
Tested on: Vero E6 infected with SARS-CoV-2
Assay: inhibition of SARS-CoV-2 cytopathic effect; higher = more antiviral protection, active = above 15
Settings: 48 h

Structure (SMILES) | inhibition of SARS-CoV-2 cytopathic effect (1 nM) | inhibition of SARS-CoV-2 cytopathic effect (8.33 nM) | inhibition of SARS-CoV-2 cytopathic effect (100 nM) | inhibition of SARS-CoV-2 cytopathic effect (833.33 nM) | inhibition of SARS-CoV-2 cytopathic effect (10000 nM)
CNS(=O)(=O)Nc1nccc(Cc2c(C)c3ccc(Oc4ncccn4)cc3oc2=O)c1F | -0.25% | -3.18% | -10.4% | -17.5% | -15.7%
CSc1ccc2c(c1)N(CCC1CCCCN1C)c1ccccc1S2 (stereo not given) [thioridazine] | 1.41% | 3.38% | -2.55% | 1.05% | 41.9% (active)
Oc1cc(Cl)ccc1Oc1ccc(Cl)cc1Cl [triclosan] | -1.92% | -0.14% | 1.39% | -0.77% | 7.81%
C/C(=N\Nc1nnc2c(n1)[nH]c1c(C)cccc12)c1ccccn1 | 0.125% | -0.485% | 1.94% | 1.06% | -7.81%
CCCCc1nc(Cl)c(C(=O)O)n1Cc1ccc(-c2ccccc2-c2nn[nH]n2)cc1 [carboxylosartan] | 1.07% | 1.82% | 1.92% | 0.51% | 0.68%
O=C(NCc1ccc(Oc2ccccc2)cc1)c1nc(-c2cc(Br)c(O)c(Br)c2)no1 | -1.01% | -0.54% | 0% | 0.07% | 0.36%
O=C(Oc1ccccc1C(=O)O)c1ccccc1O [sasapyrine] | -6.73% | -8.94% | -2.49% | -6.28% | -11.8%
COc1ccc(Nc2ncnc3ccc(OC)cc23)cc1 | 4.07% | 6.4% | 6.26% | 1.4% | -3.12%
CO[C@@]1(NC(=O)C(C(=O)O)c2ccc(O)cc2)C(=O)N2C(C(=O)O)=C(CSc3nnnn3C)CO[C@@H]21 (stereo not given in full) [moxalactam] | 1.45% | -1.13% | -0.85% | -1.15% | 1.01%
Cn1cc(/C=C2\C(=O)Nc3cccnc32)c2ccccc21 | -2.16% | -2.36% | 2.94% | 0.64% | 4.71%
Nc1nc(NC2CC2)c2ncn([C@H]3C=C[C@@H](CO)C3)c2n1 | -0.53% | -0.06% | 0.24% | 0.84% | 0.33%
O=S(=O)(c1ccccc1)c1cnc2c(N3CCNCC3)cccc2c1 | -2.8% | -0.02% | -3.01% | 0.98% | 1.43%
CCNC(=O)CC[C@H](N)C(=O)O [L-theanine] | -2.94% | -3.55% | -3.29% | -0.63% | -0.81%
CC(C)c1ccc(C(=O)c2cccs2)c(SCCCCCCCCN(C)C)n1 | -1.33% | 0.45% | 2.39% | 1.71% | 68.5% (active)
COC(=O)C1=CO[C@@H](O)[C@@H]2C(CO)=CC[C@H]12 [genipin] | -1.26% | 1% | 0.94% | -0.49% | -0.89%
CCC(=O)OCC(=O)[C@@]1(OC(=O)CC)[C@H](C)C[C@H]2[C@H]3[C@H]([C@@H](O)C[C@@]21C)[C@@]1(C)C=CC(=O)C=C1C[C@H]3Cl [alclometasone-dipropionate] | 3% | 0.48% | 1.16% | 1.07% | -2.92%
O[C@@](Cc1nc(CC2(C(F)(F)F)CC2)c[nH]1)(c1ccc(-n2cccn2)cc1)C(F)(F)F | 0.23% | -0.02% | 0.57% | -0.43% | -2.55%
CCOc1nc2cccc(C(=O)O)c2n1Cc1ccc(-c2ccccc2-c2noc(=O)[nH]2)cc1 [azilsartan] | 0.19% | 1.58% | 2.59% | 2.65% | 0.22%
COc1c(O[C@@H]2O[C@H](CO)[C@@H](O)[C@H](O)[C@H]2O)cc2c(c1OC)-c1ccc(SC)c(=O)cc1[C@@H](NC(C)=O)CC2 [thiocolchicoside] | 0.08% | 2.05% | -0.7% | -5.51% | -3.66%
CC(C)(N)Cc1ccccc1 [phentermine] | 2.16% | 1.33% | 2.37% | 3.73% | 1.23%

Structure (SMILES) | inhibition of SARS-CoV-2 cytopathic effect (1 nM) | inhibition of SARS-CoV-2 cytopathic effect (8.33 nM) | inhibition of SARS-CoV-2 cytopathic effect (100 nM) | inhibition of SARS-CoV-2 cytopathic effect (833.33 nM) | inhibition of SARS-CoV-2 cytopathic effect (10000 nM)
O=C(O)[C@H](Cc1ccc(Nc2nccc3ccncc23)cc1)NC1=C(Br)C(=O)C12CCCCC2 | 0.12% | 0.67% | -0.71% | -0.14% | 2.62%
COc1ccc(CCN)cc1OC [homoveratrylamine] | 0.49% | 7.09% | 12.7% | 5.43% | 11.1%
CC(C)(C)C(=O)C(Oc1ccc(Cl)cc1)n1ccnc1 (stereo not given) [climbazole] | -1.08% | 1.03% | -1.59% | -1.58% | 0.15%
Cc1cc(Nc2cc(C)c(C#N)c(N[C@@H](C)CCCC(C)(C)O)n2)n[nH]1 | -1.85% | -0.28% | -1.25% | -6.81% | -8.95%
CCNC(C)CN1CCc2c(c(=O)oc3ccccc23)C1 (stereo not given) | -2.32% | 0.86% | -0.83% | -0.78% | -2.07%
CC=C1C(=O)C[C@H]2[C@@H]3CCC4=CC(=O)CC[C@]4(C)[C@H]3CC[C@]12C | 0.03% | -0.87% | -1.56% | -0.96% | 4.3%
COc1cc2ncnc(Nc3cccc(Br)c3)c2cc1OC | -2.89% | -3.44% | -2.56% | -11.5% | 36.3% (active)
COc1cc(N2CCOCC2)ccc1Nc1ncc(Cl)c(Nc2ccccc2NS(C)(=O)=O)n1 | 0.93% | 2.59% | 2.32% | -2.21% | -13.2%
Cn1c(=O)c2c(ncn2CCO)n(C)c1=O [etofylline] | 0.6% | 0.32% | -0.66% | -1.82% | -1.01%
CC(C)(C)CC(C)(C)c1cc(Cc2cc(C(C)(C)CC(C)(C)C)cc(-n3nc4ccccc4n3)c2O)c(O)c(-n2nc3ccccc3n2)c1 [bisoctrizole] | 0.77% | 2.98% | 2.99% | 1.93% | 3.96%
Nc1nc(N)c2nc(-c3ccccc3)c(N)nc2n1 [triamterene] | 0.51% | 2.72% | 4.04% | 0.17% | -2.92%
O=C(O)C(O)Cc1ccc(O)c(O)c1 (stereo not given) [sodium-danshensu] | 1.07% | -0.48% | 2.17% | -0.61% | -1.7%
C=C1C[C@]23C[C@@]1(O)CC[C@H]2[C@@]12C=C[C@H](O)[C@@](C)(C(=O)O1)[C@H]2[C@@H]3C(=O)O | 0.13% | 0.82% | 1.4% | 2.17% | -0.14%
O=C(Cc1ccccc1)Nc1nc2ccc(Cl)cc2c2nc(-c3ccco3)nn12 | 3.65% | 4.32% | 3.84% | 2.42% | 4.22%
O=C(O)c1c(Cl)c(Cl)c(Cl)c(Cl)c1-c1c2cc(I)c(=O)c(I)c-2oc2c(I)c(O)c(I)cc12 [rose-bengal] | -2.56% | -2.17% | 1.8% | -2.12% | -13.9%
CCCc1nc2c(C)cc(-c3nc4ccccc4n3C)cc2n1Cc1ccc(-c2ccccc2C(=O)O)cc1 [telmisartan] | -1.56% | -2.17% | -4.81% | 2.3% | 1.33%
C[C@@H]1C[C@H]2[C@@H]3C[C@H](F)C4=CC(=O)C=C[C@]4(C)[C@@]3(F)[C@@H](O)C[C@]2(C)[C@@]1(O)C(=O)CO [flumethasone] | 0.24% | -0.72% | 1.45% | 0.62% | 0.56%
Oc1ccc(O)cc1 [hydroquinone] | -0.8% | 2.88% | 1.25% | 1.2% | 1.62%
NC[C@H]1O[C@H](O[C@H]2[C@H](O)[C@@H](O[C@H]3O[C@H](CO)[C@@H](O)[C@H](N)[C@H]3O)[C@H](N)C[C@@H]2N)[C@H](N)[C@@H](O)[C@@H]1O [bekanamycin] | -0.6% | -0.02% | -0.32% | 0% | -1.85%

Source: the supplement of paper PMC13380429
